Reference: PubChem BioAssay AID1986 (Sanford-Burnham Center for Chemical Genomics, 2009)
The whole screen tested about 290,000 compounds, of which about 890 (0.31%) were called active. The sample holds actives, similar compounds and a random draw of the others, so the mix is not that of the screen. No stated cut-off is given here; in the data, active means inhibition mostly above about 52% (no sharp cut-off); inactive means mostly below about 76%.

Assay: inhibitors of HIV fusion peptide binding, primary screen, biochemical, uHTS, fluorescence dequenching (AID 1986)
Details: cell-free peptide binding, 30 min, stronger effect = higher value
[1] = measured here: repeat confirmation average inhibition, at 18.6 µM

SMILES | inhibition (at 20 µM) | inhibition [1] [%]
O=C(CCCSc1ccccc1)Nc1nc(-c2ccco2)c(-c2ccco2)s1 | 58.7% (inactive) | 2.6
CC1=N/C(=C/c2ccco2)C(=O)O1 | 41.7% (inactive) | –
Cn1nc(C(F)(F)F)cc1-c1ccc(S(N)(=O)=O)s1 | 2.8% (inactive) | –
NC(=S)Nc1cc2ccccc2c2ccccc12 | -2.7% (inactive) | –
Cn1c(COc2ccccc2)nnc1SCC(=O)NCc1ccccc1 | -0.1% (inactive) | –
N#C/C(=C\c1ccc(-c2ccc([N+](=O)[O-])cc2)o1)C(=O)Nc1nc(-c2cccs2)cs1 | -1.7% (inactive) | –
c1ccc(Oc2ccc(-n3cnnn3)cc2)cc1 | -0.6% (inactive) | –
N#C/C(=C\c1ccc(N2CCOCC2)o1)C(=O)NCC1CCCO1 (stereo not drawn) | 118% (active) | 68
CN=C(Nc1ccc(C(=O)OC)s1)c1ccc(Cl)cc1 | 0.5% (inactive) | –
COc1ccc(CCNS(=O)(=O)c2cccc3nsnc23)cc1OC | 0.3% (inactive) | –
S=c1[nH]nc(C2CCCCC2)o1 | 0.3% (inactive) | –
CC(=O)Nc1cccc(NC(=O)CSc2ncc(-c3ccccc3)[nH]2)c1 | 0.5% (inactive) | –
O=C(Nc1ccccc1C(=O)O)c1cccc(C(=O)Nc2ccccc2C(=O)O)c1 | 34.2% (inactive) | –
CCCCNC(=O)Nc1nnc(SCC(=O)OCC)s1 | -2.1% (inactive) | –
O=C1C(=Cc2cccn2-c2ccccc2)C(=O)c2ccccc21 | 50.1% (inactive) | 28.2
O=C1NC(=Nc2ccccc2)/C(=C/c2ccco2)S1 | 47.9% (inactive) | –
COc1cc(/C=N/Nc2nc3ccccc3s2)cc([N+](=O)[O-])c1O | 55.5% (active) | –
Cc1ccc(N=C2NC(=O)/C(=C\c3ccco3)S2)cc1 | 57.5% (active) | –
Clc1ccc(Cc2noc(-c3cccs3)n2)cc1 | 1.2% (inactive) | –

SMILES | inhibition (at 20 µM) | inhibition [1] [%]
CCOc1cc(-c2nc(-c3ccncc3)no2)cc(OCC)c1OCC | 0.5% (inactive) | –
Cc1ccc(C(=O)O)cc1-c1ccc(/C=C2\SC(=O)N(CC(=O)Nc3ccccc3)C2=O)o1 | 59.6% (active) | –
CCOc1cccc(-c2nnc(SCC(=O)Nc3ccc(OC)c(OC)c3)n2N)c1 | -0.9% (inactive) | –
O=C(Oc1ccc2c(c1)O/C(=C\c1ccncc1)C2=O)c1ccccc1 | 86.3% (inactive) | 3
Cc1ccc(/C=C2\SC(=S)N(C(Cc3ccccc3)C(=O)O)C2=O)cc1 (stereo not drawn) | 53.9% (active) | –
COc1ccc2cc(CCNS(=O)(=O)c3c(C)cc(C)cc3C)c(=O)[nH]c2c1 | -1.1% (inactive) | –
Cc1ccc(N2NC(=O)/C(=C/c3ccc(-c4ccc(Cl)c(C(=O)O)c4)o3)C2=O)cc1 | 29.4% (inactive) | –
CCOC(=O)c1c(C)[nH]c(C(=O)N/N=C/c2ccc(Br)cc2)c1C | -1.7% (inactive) | –
NC1=NC(=O)/C(=C\c2cc([N+](=O)[O-])ccc2Cl)S1 | -3.5% (inactive) | –
Oc1c(Cl)cc(Cl)cc1C=Nc1ccc(N2CCOCC2)cc1 | 1.6% (inactive) | –
CCOc1cc(/C=N/N=C2/NC(=O)C(CC(=O)O)S2)ccc1OCc1ccccc1Cl (stereo not drawn) | 53% (inactive) | 36.4
Cc1ccccc1NC(=O)c1c(C)[nH]c(=S)c(C#N)c1-c1ccco1 | 66.5% (active) | –
O=C(Nc1cccc2ncccc12)c1ccc(F)cc1 | 2.1% (inactive) | –
CCOc1ccc(Br)cc1S(=O)(=O)N1CCC(C(N)=O)CC1 | -0.7% (inactive) | –
COc1ccc(/C=C2\SC(c3ccc(C)cc3)=NC2=O)cc1OC | 97.6% (active) | 176
N#C/C(=C/c1ccccc1OCc1ccc(F)cc1)c1ccc(C(=O)O)cc1 | 31% (inactive) | –
CC[C@@H](C(=O)[C@@H](C)[C@@H](O)[C@H](C)CCc1ccc(C)c(O)c1C(=O)O)[C@H]1O[C@](CC)([C@H]2CC[C@](O)(CC)[C@H](C)O2)C[C@@H]1C | 56.3% (active) | –
CSc1ncc(CN2CCCC(C(=O)c3ccc(C(C)(C)C)cc3)C2)cn1 (stereo not drawn) | 2.1% (inactive) | –
O=C(O)c1cccc(N/N=C/c2ccc(OC(F)(F)F)cc2)c1 | 26.1% (inactive) | –

SMILES | inhibition (at 20 µM) | inhibition [1] [%]
CCOc1ccccc1N(CC(=O)NCCc1ccccc1)C(=O)CCC(=O)Nc1ccccn1 | 0% (inactive) | –
CCCOc1ccc(-c2cc(C(F)(F)F)c(C#N)c(SCC(=O)O)n2)cc1 | 29.9% (inactive) | –
CC(=O)c1cc(NC(=O)c2cccc(C(F)(F)F)c2)c(=O)oc1C | 0.8% (inactive) | –
COc1cc(/C=C(\C#N)c2nc3ccccc3[nH]2)ccc1OC(=O)c1ccco1 | 61.1% (active) | –
COc1ccccc1CNc1ccccc1F | -1.2% (inactive) | –
O=C1NC(=Nc2ccc(O)cc2)S/C1=C/c1ccco1 | 17.3% (inactive) | –
CC1=NN(C(=O)c2ccccc2C)C(O)(c2ccc(Cl)cc2)C1 (stereo not drawn) | -2.2% (inactive) | –
COc1ccccc1NC(=O)c1ccc(-c2nn(C)c(=O)c3ccccc23)cc1 | 0.7% (inactive) | –
CN(C)CCCN1C(=O)C2CCc3[nH]c4ccccc4c3C2C1=O (stereo not drawn) | -1% (inactive) | –
CCn1cnc2scc(-c3ccc(OC)cc3)c2c1=O | 2% (inactive) | –
COc1ccc2nc(SCC(=O)Nc3nonc3C)[nH]c2c1 | 0.1% (inactive) | –
COc1cc(C(=O)Nc2nc(-c3cc(C)ccc3C)c(C)s2)ccc1OCC(=O)Nc1ccc(F)cc1 | -1% (inactive) | –
O=C(NN=C1CCCC1)c1ccc(Cl)cc1 | -0.5% (inactive) | –
O=C(N/N=C/c1cc(Br)cc(Br)c1O)c1cccc(S(=O)(=O)N2CCOCC2)c1 | 80.2% (active) | 53.2
Clc1ccc2nc3c4ccccc4cnn3c2c1 | 0% (inactive) | –
NC(=O)N/N=C/c1c(Sc2nnnn2-c2ccccc2)nc2ccccn2c1=O | 0% (inactive) | –
CCN(CC)S(=O)(=O)c1ccc(O)c(C(=O)OCC(=O)Nc2ccc(OC(F)(F)F)cc2)c1 | -1.8% (inactive) | –
N#C/C(=C\c1ccc(N2CCOCC2)o1)C(=O)Nc1ccc(O)cc1 | 148% (inactive) | –
